Here are results for 15 compounds from PubChem BioAssay (NCATS).

The structures appear in SMILES notation. Inconclusive results are not listed. Active and inactive are the calls of the source. Calls come from the whole dose curve; as a rule, active = well fitted curve in the direction sought with a large enough effect; inconclusive = small, poorly fitted or top-dose-only effect, or another doubt; inactive = no such curve, though single readings can be large; an effect the other way counts as inactive or inconclusive.

The nature of assay [1]: qHTS of pediatric cancer cell lines to identify multiple opportunities for drug repurposing: Confirmatory screen for BT-37 cells (AID 1347117). Note: potency is the fitted concentration of half-maximal effect.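 Note: viability measured after 48 h of compound exposure; nearly all actives have a fitted effect of over 55% in size.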 The procedure, abridged: (§1)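 Cells (500-1,000/well) rested 5 h, then received compounds for 48 h; metabolically active cells were measured by CellTiter-Glo luminescence. Final concentrations spanned up to 46 µM (MIPE, 11-point) or 0.59 nM-46 µM (NPC, 8-point) in primary screens, 11-point in follow-ups.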
In general terms: qHTS replaces the single test concentration by a dilution series.

Assay [2] can be described thus: qHTS of pediatric cancer cell lines to identify multiple opportunities for drug repurposing: Confirmatory screen for TC32 cells (AID 1347118).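 Note: potency is the fitted concentration of half-maximal effect; cells exposed to compound for 48 h before the read; nearly all actives have a fitted effect of over 65% in size.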 A digest of the protocol:
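Luminescent CellTiter-Glo read-out of metabolically active TC32 cells after 48 h compound exposure. Primary: MIPE 11-point, 0.78 nM–46 µM; NPC 8-point, 0.59 nM–46 µM. Confirmatory: 11-point dilutions.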

A short description of assay [3]: qHTS of pediatric cancer cell lines to identify multiple opportunities for drug repurposing: Confirmatory screen for MG 63 (6-TG R) cells (AID 1347119). Note: nearly all actives have a fitted effect of over 55% in size. Note: potency is the fitted concentration of half-maximal effect. A digest of the protocol:
as §1

The nature of assay [4]: qHTS of pediatric cancer cell lines to identify multiple opportunities for drug repurposing: Confirmatory screen for Rh18 cells (AID 1347125). Note: nearly all actives have a fitted effect of over 55% in size. Note: potency is the fitted concentration of half-maximal effect. A digest of the protocol:
as §1

Assay [5] is described as follows: qHTS of pediatric cancer cell lines to identify multiple opportunities for drug repurposing: Confirmatory screen for Saos-2 cells (AID 1347127). Note: nearly all actives have a fitted effect of over 60% in size. Note: potency is the fitted concentration of half-maximal effect. A digest of the protocol:
as §1

A short description of assay [6]: qHTS of pediatric cancer cell lines to identify multiple opportunities for drug repurposing: Confirmatory screen for OHS-50 cells (AID 1347128).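 Note: compound exposure lasted 48 h at 37 degrees C; nearly all actives have a fitted effect of over 55% in size.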 Note: potency is the fitted concentration of half-maximal effect. A digest of the protocol: as §1
Assay [7] is described as follows: qHTS of pediatric cancer cell lines to identify multiple opportunities for drug repurposing: Confirmatory screen for SK-N-SH cells (AID 1347129).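 Note: cells exposed to compound for 48 h before viability read; nearly all actives have a fitted effect of over 60% in size.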 Note: potency is the fitted concentration of half-maximal effect. The procedure, abridged:
as §1

Assay [8] relates to Zika virus NS2B-NS3 protease. Briefly: Primary screen GU AMC qHTS for Zika virus inhibitors (AID 1347154). Note: nearly all actives have a fitted effect of over 70% in size. A digest of the protocol:
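Fluorogenic AMC-substrate cleavage by noncovalent NS2B-NS3 protease complex (25 nM, pH 8.0 Tris buffer with Tween 20) followed for 15 minutes at room temperature (~20% conversion). Percent inhibition from ex340/em450 signal change, fitted by 4-parameter Hill equation.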

For assay [9], the system named is Zika virus NS2B-NS3 protease (unlinked complex). As to the kind of experiment: Primary screen GU Rhodamine qHTS for Zika virus inhibitors: Unlinked NS2B-NS3 protease assay (AID 1347159). Note: nearly all actives have a fitted effect of over 60% in size. A digest of the protocol:
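Noncovalent NS2B hydrophilic domain–NS3 protease domain complex (25 nM) preincubated 15 min at room temperature with compounds (up to 114 microM) in 10 mM Tris-HCl pH 8.0, 0.01% Tween 20; 1.5 microM Rhodamine110 substrate added, fluorescence change over 15 min fitted to Hill equation.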

Assay [10] is described as follows: qHTS of pediatric cancer cell lines to identify multiple opportunities for drug repurposing: Confirmatory screen for control Hh wild type fibroblast cells (AID 1347121). Note: nearly all actives have a fitted effect of over 70% in size. A digest of the protocol: as §1
A short description of assay [11]: qHTS of pediatric cancer cell lines to identify multiple opportunities for drug repurposing: Confirmatory screen for RD cells (AID 1347124).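 Note: cells exposed to compound for 48 h before viability readout; nearly all actives have a fitted effect of over 65% in size.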 Note: potency is the fitted concentration of half-maximal effect. A digest of the protocol:
as §1

The nature of assay [12]: qHTS of pediatric cancer cell lines to identify multiple opportunities for drug repurposing: Confirmatory screen for Rh30 cells (AID 1347126). Note: nearly all actives have a fitted effect of over 55% in size. Note: potency is the fitted concentration of half-maximal effect. The procedure, abridged: as §1
Assay [13] in a line: qHTS of pediatric cancer cell lines to identify multiple opportunities for drug repurposing: Confirmatory screen for U-2 OS cells (AID 1347122). Note: potency is the fitted concentration of half-maximal effect; nearly all actives have a fitted effect of over 65% in size. The procedure, abridged:
as §1

Assay [14] can be described thus: qHTS of pediatric cancer cell lines to identify multiple opportunities for drug repurposing: Confirmatory screen for Rh41 cells (AID 1347123). Note: nearly all actives have a fitted effect of over 60% in size. Note: potency is the fitted concentration of half-maximal effect. The procedure, abridged: as §1
Assay [15] has as its system Zika virus NS2B-NS3 protease (unlinked complex). As to the kind of experiment: Confirmatory screen GU AMC qHTS for Zika virus inhibitors (AID 1347153). Note: nearly all actives have a fitted effect of over 70% in size. The procedure, abridged: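 Noncovalent NS2B hydrophilic domain/NS3 protease complex (25 nM) in 10 mM Tris-HCl pH 8.0, 0.01% Tween 20 was preincubated 15 min at room temperature with compounds. Then 10 µM AMC substrate (Km 18.3 µM) was added; fluorescence was read over 15 min and fitted to a 4-parameter Hill equation.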

Regarding `Cc1c(CN2CCN(S(C)(=O)=O)CC2)sc2c(N3CCOCC3)nc(-c3cnc(N)nc3)nc12`, the Potency in assay [1] is 2080 nM (active); in assay [2], 737 nM (active); in [3] it was 329 nM (active); in assay [4] it was 1040 nM (active); in assay [5], 1310 nM (active); in [6], 2330 nM (active). Moreover, the Potency in assay [7] is 2960 nM (active). The Potency result in assay [8] and in assay [9] was “inactive” throughout.

Turning to `CCOc1cc2ncc(C#N)c(Nc3ccc(F)c(Cl)c3)c2cc1NC(=O)C=CCN(C)C`, the Potency in [1] was 65.7 nM (active); in assay [2], 58.5 nM (active); in assay [5] it was 104 nM (active); in assay [6] it was 147 nM (active). Moreover, the Potency result in [10], in [11], in assay [4] and in assay [8] was “inactive” each time.

For `COc1cc2c(NC3CCN(C(C)C)CC3)nc(C3CCCCC3)nc2cc1OCCCN1CCCC1`, the Potency in [1] is 26100 nM (active); in [2], 4140 nM (active); in assay [11] it was 26100 nM (active); in assay [7], 7430 nM (active). For the same compound, the Potency entry in [10], in assay [12], in [8] and in [9] was “inactive” each time.

With `CN(C)Cc1c(C(=O)NCCOc2ccc(C(=O)NO)cc2)oc2ccccc12`, the Potency is 1170 nM (active) in [1]; 737 nM (active) in assay [2]; 1470 nM (active) in assay [3]; 657 nM (active) in assay [13]; 293 nM (active) in assay [14]; 1650 nM (active) in [11]. For the same compound, the Potency was 827 nM (active) in assay [4]; 1650 nM (active) in [12]; 1470 nM (active) in assay [5]; 1650 nM (active) in [6]; 3720 nM (active) in assay [7]. Besides, the Potency result in [8] and in assay [9] was “inactive” each time.

As to `COc1cccc2nc(-c3cccs3)nc(NN3C(=O)C=C(C)C3=O)c12`, the Potency in assay [1] was 1040 nM (active); in assay [2], 737 nM (active); in [3], 2930 nM (active); in assay [13] it was 1850 nM (active); in assay [14] it was 827 nM (active); in [11], 5220 nM (active). Further, the Potency is 20800 nM (active) in assay [4], 3690 nM (active) in [12], 2930 nM (active) in assay [5] and 2960 nM (active) in assay [7]. Further, the Potency result in assay [8] and in [9] was “inactive” in each case.

For the compound `Cn1c(=O)n(-c2ccc(C(C)(C)C#N)cc2)c2c3cc(-c4cnc5ccccc5c4)ccc3ncc21`, the Potency in assay [1] is 1170 nM (active); in assay [2], 827 nM (active); in assay [3], 369 nM (active); in assay [14], 2330 nM (active); in assay [12], 2330 nM (active); in [6], 5850 nM (active). For the same compound, the Potency result in assay [8] and in assay [9] was “inactive” each time.

For the compound `O=C(Cc1ccc(-c2ccc(OCCN3CCOCC3)cc2)cn1)NCc1ccccc1`, the Potency in assay [1] is 147 nM (active); in assay [2], 117 nM (active); in assay [3], 82.7 nM (active); in [13], 369 nM (active); in [14], 92.8 nM (active). The Potency result in [4], in [12], in assay [8] and in assay [9] was “inactive” in each case.

As for `O=C(Nc1cn[nH]c1-c1nc2ccc(CN3CCOCC3)cc2[nH]1)NC1CC1`, the Potency result in assay [1], in assay [3], in assay [10], in assay [14], in [11] and in [4] was “inactive” in each case. The Potency result in assay [12], in assay [5], in [6], in [7] and in [8] was “inactive” in each case.

For `CC[C@@H]1C(=O)N(C)c2cnc(Nc3ccc(C(=O)NC4CCC(N5CCN(CC6CC6)CC5)CC4)cc3OC)nc2N1C(C)C` (stereo not given in full), the Potency result in assay [1], in assay [3], in assay [10], in assay [11], in assay [4] and in assay [12] was “inactive” throughout. Moreover, the Potency result in assay [5], in [7], in assay [8] and in [9] was “inactive” each time.

On to `COc1ccc(-c2cc3c(C)nc(N)nc3n(C3CCC(OCCO)CC3)c2=O)cn1` (stereo not given), for which the Potency entry in assay [1], in [3], in [10], in [11], in [4] and in assay [12] was “inactive” each time. In addition, the Potency result in [5], in assay [6], in assay [7] and in assay [8] was “inactive” each time.

Regarding `C=C1C(=CC=C2CCC[C@]3(C)[C@@H]([C@H](C)C=C[C@H](C)C(C)C)CC[C@@H]23)C[C@@H](O)C[C@@H]1O`, the Potency is 23300 nM (active) in assay [2] and 2930 nM (active) in assay [3]. For the same compound, the Potency entry in [10], in assay [4], in assay [5], in [7] and in assay [8] was “inactive” each time.

Turning to `Cc1ccc(C(=O)Nc2cccc(C(F)(F)F)c2)cc1-c1ccc2nc(NCCN3CCOCC3)ncc2c1`, the Potency was 4140 nM (active) in assay [1]; 6570 nM (active) in [2]; 4140 nM (active) in [13]; 5850 nM (active) in assay [14]; 7370 nM (active) in assay [11]; 7370 nM (active) in assay [4]. Also, the Potency is 5220 nM (active) in assay [12], 8270 nM (active) in [5] and 8270 nM (active) in assay [6]. The Potency entry in assay [7], in assay [15] and in assay [9] was “inactive” in each case.

With `Cc1cn(-c2cc(NC(=O)c3ccc(C)c(Nc4nccc(-c5cccnc5)n4)c3)cc(C(F)(F)F)c2)cn1`, the Potency in assay [1] is 16500 nM (active); in assay [14] it was 11700 nM (active); in assay [12], 20800 nM (active); in [6] it was 18500 nM (active); in assay [7] it was 18700 nM (active). The Potency result in assay [10] and in assay [8] was “inactive” throughout.

As to `COc1ccc(OC)c(-c2nnc3ccc(-c4ccc(OC)c(O[C@@H]5CCOC5)c4)nn23)c1`, the Potency in [1] is 7370 nM (active); in assay [2], 2930 nM (active); in assay [14] it was 2930 nM (active); in assay [11], 11700 nM (active); in assay [12] it was 4140 nM (active); in [6], 6570 nM (active). Besides, the Potency result in assay [4] and in assay [8] was “inactive” each time.

For the compound `Nc1cc(C(F)(F)F)c(-c2cc(N3CCOCC3)nc(N3CCOCC3)n2)cn1`, the Potency in [2] was 4140 nM (active); in assay [3], 3690 nM (active); in [14], 5850 nM (active); in [11], 5850 nM (active); in [12], 4140 nM (active); in assay [7], 4690 nM (active). The Potency result in [8] and in assay [9] was “inactive” throughout.
